We go through 34 compounds from PubChem BioAssay (NCATS).

Results filed as inconclusive are left out. A call without a number means that no potency is given here. Calls of active or inactive are those of the source. Calls come from the whole dose curve; as a rule, active = well fitted curve in the direction sought with a large enough effect; inconclusive = small, poorly fitted or top-dose-only effect, or another doubt; inactive = no such curve, though single readings can be large; an effect the other way counts as inactive or inconclusive.
Potency is the fitted concentration of half-maximal effect.

The nature of the first assay: Quantitative High-Throughput drug screen in 47 multiple myeloma cell lines against the NCATS MIPE library collection: MMM1_PLB cell viability assay (AID 1918976). Note: nearly all actives have a fitted effect of over 35% in size. The conditions noted are these: MMM1 myeloma cells viability, CellTiter-Glo, 48 h; series mostly up to 45.8 µM. The procedure, abridged: (§1)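 Viability after 48 h drug exposure was measured as ATP-dependent luminescence. Cells, 500 per well, sat at 37 °C under 5% CO2; DMSO wells set 100%, media-only wells 0%.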
Take `CC(C)[C@H](N)C(=O)OCCOCn1cnc2c(=O)[nH]c(N)nc21`: the Potency result is “inactive”. The same measure, in the same setting: for `CC(=O)O[C@H]1C(=O)[C@@]2(C)C([C@H](OC(=O)c3ccccc3)[C@]3(O)C[C@H](OC(=O)[C@H](O)[C@@H](NC(=O)c4ccccc4)c4ccccc4)C(C)=C1C3(C)C)[C@]1(OC(C)=O)CO[C@@H]1C[C@@H]2O` (some centres not stated) the value was 14.8 µM (active); for `CN1C(C(=O)Nc2ccccn2)=C(O)c2sccc2S1(=O)=O`, 2.35 µM (active); for `Cc1cccc(-c2[nH]ncc2-c2ccc3ncccc3n2)n1`, “inactive”. Turning to `COc1cc(Nc2c(C#N)cnc3cc(OCCCN4CCN(C)CC4)c(OC)cc23)c(Cl)cc1Cl`, the Potency is 20.9 µM (active). On to `CCN(CC)C(=S)SSC(=S)N(CC)CC`, for which the Potency is 0.0187 µM (active).

For `COc1cc(C(C)=O)ccc1OCCCN1CCC(c2noc3cc(F)ccc23)CC1`, the Potency is 18.7 µM (active).

On to `Cc1cccc(C)c1OCC(=O)N[C@@H](Cc1ccccc1)[C@@H](O)C[C@H](Cc1ccccc1)NC(=O)[C@H](C(C)C)N1CCCNC1=O`, for which the Potency is 16.6 µM (active). `CC(=O)N1CCN(c2ccc(OC[C@H]3CO[C@](Cn4ccnc4)(c4ccc(Cl)cc4Cl)O3)cc2)CC1`: the Potency is 23.5 µM (active). The same measure, in the same setting: for `CCCOc1ccc2nc(NC(=O)OC)[nH]c2c1` the value was 1.32 µM (active). With `COc1ccc2cc([C@H](C)C(=O)O)ccc2c1`, the Potency was 16.6 µM (active). Turning to `CC(=O)NC[C@H]1CN(c2ccc(N3CCOCC3)c(F)c2)C(=O)O1`, the Potency was 4.69 µM (active). Same read-out and setting: for `CS(=O)(=O)OCCCCOS(C)(=O)=O` the value was 16.6 µM (active). In the case of `CC(C)C[C@H](NC(=O)[C@H](Cc1ccccc1)NC(=O)c1cnccn1)B(O)O`, the Potency is 0.469 µM (active). `O=C(NCCO[N+](=O)[O-])c1cccnc1`: the Potency result was “inactive”. Consider `N[C@@H](Cc1cc(I)c(Oc2cc(I)c(O)c(I)c2)c(I)c1)C(=O)O`, for which the Potency is 2.96 µM (active). Still for that read-out and setting: as for `Cc1cccc(CN2CCN(C(c3ccccc3)c3ccc(Cl)cc3)CC2)c1` (configuration not stated), the figure is 20.9 µM (active).

A short description of a further assay: Quantitative High-Throughput drug screen in 47 multiple myeloma cell lines against the NCATS MIPE library collection: MOLP8_DSMZ cell viability assay (AID 1918977). Note: nearly all actives have a fitted effect of over 45% in size. To be noted: MOLP8 myeloma viability, CellTiter-Glo ATP luminescence, 48 h; series mostly up to 45.8 µM. The procedure, abridged: as §1
A general note: Cellular ATP, detected with luciferase, serves as a proxy for viable cell number.
Consider `Nc1cc(C(Cl)=C(Cl)Cl)c(S(N)(=O)=O)cc1S(N)(=O)=O`, for which the Potency result is “inactive”.

As for `CC(=O)O[C@H]1C(=O)[C@@]2(C)C([C@H](OC(=O)c3ccccc3)[C@]3(O)C[C@H](OC(=O)[C@H](O)[C@@H](NC(=O)c4ccccc4)c4ccccc4)C(C)=C1C3(C)C)[C@]1(OC(C)=O)CO[C@@H]1C[C@@H]2O` (some centres not stated), the Potency entry is “inactive”.

For the compound `COc1cc(OC)c(C(=O)CCCN2CCCC2)c(OC)c1`, the Potency result was “inactive”.

Turning to `CCN(CCO)CCCC(C)Nc1ccnc2cc(Cl)ccc12` (configuration not stated), the Potency entry was “inactive”. Same read-out and setting: as for `CCc1nc(N)nc(N)c1-c1ccc(Cl)cc1`, the entry is “inactive”. Regarding `OC(CN1CCN(c2cccc(Cl)c2)CC1)C(c1ccccc1)c1ccccc1` (configuration not stated), the Potency result is “inactive”. On to `COc1cc2nc(N3CCN(C(=O)C4CCCO4)CC3)nc(N)c2cc1OC` (configuration not stated), for which the Potency entry was “inactive”.

In the case of `CN(C)C(=O)COC(=O)Cc1ccc(OC(=O)c2ccc(N=C(N)N)cc2)cc1`, the Potency result was “inactive”. With `C[C@@H](N)C1CCC(C(=O)Nc2ccncc2)CC1` (some centres not stated), the Potency result was “inactive”. On the same count and under the same terms, as for `Cc1ccc(C)c(OCCCC(C)(C)C(=O)O)c1`, the entry is “inactive”; as for `O=C1c2c(O)cc(O)cc2OC(c2ccc(O)c(O)c2)C1O` (configuration not stated), “inactive”; as for `CCN(CC)C(=S)SSC(=S)N(CC)CC`, 0.0093 µM (active). Regarding `COc1cc(C(C)=O)ccc1OCCCN1CCC(c2noc3cc(F)ccc23)CC1`, the Potency result is “inactive”. For `O=c1c(O)c(-c2ccc(O)cc2O)oc2cc(O)cc(O)c12`, the Potency result was “inactive”. For the compound `COc1ccc2cc([C@H](C)C(=O)O)ccc2c1`, the Potency result was “inactive”.

`CC(=O)NC[C@H]1CN(c2ccc(N3CCOCC3)c(F)c2)C(=O)O1`: the Potency was 7.43 µM (active).

Take `CN(c1nccc(=O)[nH]1)C1CCN(c2nc3ccccc3n2Cc2ccc(F)cc2)CC1`: the Potency entry is “inactive”. Consider `CC(C)C[C@H](NC(=O)[C@H](Cc1ccccc1)NC(=O)c1cnccn1)B(O)O`, for which the Potency is 0.0093 µM (active). Regarding `CCCCC(CC)COC(=O)C(C#N)=C(c1ccccc1)c1ccccc1` (configuration not stated), the Potency result is “inactive”. The same measure, in the same setting: as for `CN1CCC(=C2c3ccccc3CCc3sccc32)CC1`, the entry is “inactive”; as for `Cc1ccc(NC(=O)c2ccc(CN3CCN(C)CC3)cc2)cc1Nc1nccc(-c2cccnc2)n1`, “inactive”.

A short description of another assay: Quantitative High-Throughput drug screen in 47 multiple myeloma cell lines against the NCATS MIPE library collection: NCIH929_DSMZ cell viability assay (AID 1918978). Note: nearly all actives have a fitted effect of over 35% in size. To be noted: NCI-H929 myeloma viability, CellTiter-Glo ATP, 48 h; series mostly up to 45.8 µM. In a few lines:
as §1
Regarding `CC(C)[C@H](N)C(=O)OCCOCn1cnc2c(=O)[nH]c(N)nc21`, the Potency entry is “inactive”. For `Nc1cc(C(Cl)=C(Cl)Cl)c(S(N)(=O)=O)cc1S(N)(=O)=O`, the Potency result is “inactive”. The same measure, in the same setting: for `CC(=O)O[C@H]1C(=O)[C@@]2(C)C([C@H](OC(=O)c3ccccc3)[C@]3(O)C[C@H](OC(=O)[C@H](O)[C@@H](NC(=O)c4ccccc4)c4ccccc4)C(C)=C1C3(C)C)[C@]1(OC(C)=O)CO[C@@H]1C[C@@H]2O` (some centres not stated) the value was “inactive”. `COc1cc(OC)c(C(=O)CCCN2CCCC2)c(OC)c1`: the Potency entry was “inactive”. As for `CN1C(C(=O)Nc2ccccn2)=C(O)c2sccc2S1(=O)=O`, the Potency result is “inactive”.

On to `CCN(CCO)CCCC(C)Nc1ccnc2cc(Cl)ccc12` (configuration not stated), for which the Potency result was “inactive”. As for `CC1(C)CCC(C)(C)c2cc(NC(=O)c3ccc(C(=O)O)cc3)ccc21`, the Potency was 14.8 µM (active).

`COc1cc2nc(N3CCN(C(=O)C4CCCO4)CC3)nc(N)c2cc1OC` (configuration not stated): the Potency entry was “inactive”. On to `Cc1cccc(-c2[nH]ncc2-c2ccc3ncccc3n2)n1`, for which the Potency entry is “inactive”. Regarding `CCN(CC)CCOc1ccc(Cc2ccccc2)cc1`, the Potency entry is “inactive”. Still for that read-out and setting: as for `COc1cc(C(C)=O)ccc1OCCCN1CCC(c2noc3cc(F)ccc23)CC1`, the figure is 18.7 µM (active). As to `CC(=O)N1CCN(c2ccc(OC[C@H]3CO[C@](Cn4ccnc4)(c4ccc(Cl)cc4Cl)O3)cc2)CC1`, the Potency was 9.35 µM (active).

Consider `CCCOc1ccc2nc(NC(=O)OC)[nH]c2c1`, for which the Potency was 1.48 µM (active). Turning to `COc1ccc2cc([C@H](C)C(=O)O)ccc2c1`, the Potency entry is “inactive”.

As for `CC(=O)NC[C@H]1CN(c2ccc(N3CCOCC3)c(F)c2)C(=O)O1`, the Potency result was “inactive”. Regarding `CS(=O)(=O)OCCCCOS(C)(=O)=O`, the Potency entry is “inactive”. `CCCCC(CC)COC(=O)C(C#N)=C(c1ccccc1)c1ccccc1` (configuration not stated): the Potency entry was “inactive”. Take `CN1CCC(=C2c3ccccc3CCc3sccc32)CC1`: the Potency result is “inactive”.

`O=C(NCCO[N+](=O)[O-])c1cccnc1`: the Potency result was “inactive”.
